Source: PubChem BioAssay (Tox21)
Values without a mark were called inactive. Results filed as inconclusive are left out. Entries that show only a call come without a potency. Active and inactive are the calls of the source. Unless noted, calls follow the shape of the dose curve; as a rule, active = well fitted curve in the direction sought with a large enough effect in the repeat runs; inconclusive = weak or mixed curves; inactive = no such curve, though single readings can be large; an effect the other way counts as inactive or inconclusive.

Tests used:
[1] = qHTS assay to identify small molecule agonists or antagonists of the thyroid stimulating hormone receptor (TSHR) signaling pathway - wild type cell line counter screen (AID 1259384; calls by dose curve)
Procedure, shortened: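 Wild-type HEK293 cells were plated 18 h at 37 C/5% CO2, pin-dosed with compound plus Ro20-1724 medium, held 30 min at room temperature, then given cAMP-d2 and anti-cAMP-cryptate; fluorescence was read after 1 h. Fifteen concentrations, triplicate.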

[2] = biological target: Thyrotropin receptor (Homo sapiens) (UniProt P16473); test: qHTS assay to identify small molecule antagonists of the thyroid stimulating hormone receptor (TSHR) signaling pathway (AID 1259385; calls by dose curve; also: nearly all actives have a fitted effect of over 20% in size)
Procedure, shortened: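 TSHR-HEK293 cells were plated and held 18 h at 37C/5% CO2, then given compound plus Ro20-1724 and stimulated with TSH at 1.5 ng/mL final. After 30 min at room temperature, cAMP was detected with cAMP-d2/anti-cAMP-cryptate (1 h) by fluorescence.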

[3] = qHTS assay to identify small molecule agonists of the estrogen receptor alpha (ER-alpha) signaling pathway in the presence of an antagonist - cell viability counter screen (AID 1259386);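 also: series mostly up to about 92 µM; cells exposed to compounds for 22 h at 37 °C before the viability read; nearly all actives have a fitted effect of over 30% in size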
Procedure, shortened: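 VM7Luc4E2, stripped-serum pre-culture 5 d; 24hr plating; +ICI-182,780 10.0nM final; cpds 15 conc, 22hr, 37C/5% CO2; CellTiter-Fluor added at 21hr, fluorescence 1hr later.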

[4] = biological target: Progesterone receptor (Homo sapiens) (UniProt P06401); test: qHTS assay to identify small molecule agonists of the progesterone receptor (PR) signaling pathway (AID 1346784; calls by dose curve; also: nearly all actives have a fitted effect of over 30% in size)
Procedure, shortened: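 Reporter assay, GripTite PR-UAS-bla HEK 293T cells: 16 hr exposure to DMSO-dissolved compounds at 37C, 5% CO2, in steroid-depleted (2% charcoal-stripped FBS) medium; beta-lactamase measured by FRET fluorescence.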

[5] = biological target: Progesterone receptor (Homo sapiens) (UniProt P06401); test: qHTS assay to identify small molecule antagonists of the progesterone receptor (PR) signaling pathway (AID 1346795; active = well fitted inhibition curve with a large enough effect in the signal ratio in the repeat runs, not every such curve was filed as active; the % refers to the signal ratio)
Procedure, shortened: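 Stimulus R5020 at 1 nM final; cells HEK293T PR-UAS-bla; medium with 2% charcoal-stripped FBS; compound exposure 16 hr at 37C, 5% CO2; detection by FRET beta-lactamase substrate, 2 hr, room temperature.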

[6] = qHTS assay to identify small molecule antagonists of the progesterone receptor (PR) signaling pathway - cell viability counter screen (AID 1346798); also: series mostly up to about 92 µM; nearly all actives have a fitted effect of over 50% in size
Procedure, shortened: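 In the same plates used for the beta-lactamase readout, cell viability of compound- and R5020-treated PR-UAS-bla HEK293T cells (16 hr, 37C) was assessed by CellTiter-Glo luminescence.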

[7] = qHTS assay to identify small molecule agonists of the progesterone receptor (PR) signaling pathway - cell viability counter screen (AID 1346799; calls by dose curve; also: nearly all actives have a fitted effect of over 45% in size)
Procedure, shortened: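 Multiplexed viability read: CellTiter-Glo luminescence, 30 min RT, following LiveBLAzer FRET measurement on PR-UAS-bla HEK293T cells exposed to compounds 16 hr.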

[8] = qHTS assay to identify small molecule antagonists of the TGF-beta/Smad signaling pathway - cell viability counter screen (AID 1346824); also: nearly all actives have a fitted effect of over 50% in size
Procedure, shortened: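 SBE-bla HEK 293T cells were plated overnight at 37 C, then given compounds in DMSO plus TGF-beta1 (added as 0.25 ng/mL solution) for 5 hr. After the bla read, CellTiter-Glo was added to the same wells and luminescence read after 30 min at room temperature.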

[9] = qHTS assay to identify small molecule agonists of the TGF-beta/Smad signaling pathway - cell viability counter screen (AID 1346829); also: top concentration of the series differs between compounds; nearly all actives have a fitted effect of over 45% in size
Procedure, shortened: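 After overnight seating at 37 C and 5% CO2, reporter cells got compounds for 5 hr and FRET substrate for 2 hr; cell viability then came from CellTiter-Glo luminescence.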

[10] = qHTS assay to identify small molecule agonists of the TGF-beta/Smad signaling pathway (AID 1346859; active = well fitted activation curve with a large enough effect in the signal ratio in the repeat runs, not every such curve was filed as active; the % refers to the signal ratio; also: series mostly up to about 77 µM)
Procedure, shortened: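 Screening used HEK 293T SBE-bla cells at 4,000/well. Test agents: 5 hr, 37 C. Detection: FRET substrate, 2 hr RT, then excitation 405 nm with emissions at 460 and 530 nm.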

[11] = Human pregnane X receptor (PXR) small molecule agonists, qHTS cell viability counter screen (AID 1346977); also: nearly all actives have a fitted effect of over 50% in size
Procedure, shortened: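 In each well, the PXR reporter HepG2 line was checked for viability: CellTiter-Fluor reagent added 23hr post-dosing, fluorescence read after 1hr incubation at 37C.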

[12] = Caspase-3/7 induction in CHO-K1 cells by small molecules, qHTS cell viability counter screen (AID 1346979); also: nearly all actives have a fitted effect of over 35% in size
Procedure, shortened: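 Following a 5hr settling period, CHO-K1 cells at 1,500 per well received DMSO-dissolved compounds. Cell viability was quantified 16hr later by CellTiter-Fluor fluorescence, measured after 1hr with reagent at 37C.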

[13] = Caspase-3/7 induction in CHO-K1 cells by small molecules, qHTS assay (AID 1346980); also: nearly all actives have a fitted effect of over 15% in size
Procedure, shortened: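 Wild-type cells were seeded at 1,500 per well and settled 5 hr at 37 C, 5% CO2, then exposed to DMSO-dissolved compounds for 17 hr. Caspase-Glo 3/7 reagent was added, and luminescence was read after 30min at room temperature.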

[14] = Caspase-3/7 induction in HepG2 cells by small molecules, qHTS cell viability counter screen (AID 1346981); also: series mostly up to about 92 µM; nearly all actives have a fitted effect of over 30% in size
Procedure, shortened: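 HepG2, WT, 2,000 cells/well; 5 hr pre-incubation 37 C/5% CO2; compound pin-transferred from DMSO; 16 hr exposure; CellTiter-Fluor, 1 hr; fluorescence read.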

[15] = biological target: Nuclear receptor subfamily 1 group I member 2 (Homo sapiens) (UniProt O75469); test: Human pregnane X receptor (PXR) small molecule agonists, qHTS assay (AID 1346982); also: nearly all actives have a fitted effect of over 35% in size; also: potency is read from the fitted curve at half-maximal effect
Procedure, shortened: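 Luciferase signal from ONE-Glo (30 min, room temperature) measured activation of hPXR-driven CYP3A4 reporter expression in PXR-Luc HepG2 cells treated with compounds for 24 hr at 37 C.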

[16] = biological target: Estrogen receptor (Homo sapiens) (UniProt P03372); test: qHTS assay to identify small molecule agonists of the estrogen receptor alpha (ER-alpha) signaling pathway in the presence of an antagonist (AID 1259383; calls by dose curve; also: top concentration of the series differs between compounds; nearly all actives have a fitted effect of over 15% in size)
Procedure, shortened: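 VM7Luc4E2, endog. ER-alpha + 4×ERE-luc; charcoal-stripped FBS, phenol red-free, 5 d; 24hr plating; +10.0nM ICI-182,780 (final); cpds 15 conc, 22hr, 37C/5% CO2; ONE-Glo luminescence.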

[17] = biological target: Thyrotropin-releasing hormone receptor (Homo sapiens) (UniProt P34981); test: qHTS assay to identify small molecule antagonists of the thyrotropin-releasing hormone receptor (TRHR) signaling pathway (AID 1346877; active = well fitted inhibition curve with a large enough effect in the repeat runs, not every such curve was filed as active; also: series mostly up to about 51 µM)
Procedure, shortened: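 Intracellular calcium fluorescence, read kinetically every second over 3 min, reports TRH-evoked signalling in HEK293 cells carrying TRHR. Test compounds were added 5 min ahead of a 1 nM TRH challenge.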

[18] = biological target: Thyrotropin-releasing hormone receptor (Homo sapiens) (UniProt P34981); test: qHTS assay to identify small molecule agonists of the thyrotropin-releasing hormone receptor (TRHR) signaling pathway (AID 1346891; calls by dose curve; also: series mostly up to about 58 µM)
Procedure, shortened: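 Readout was intracellular calcium fluorescence in TRHR-Hek293 cells. Cells were incubated 18 h, dye-loaded 2 h at 37 °C, and treated with compound in agonist mode.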

[19] = Caspase-3/7 induction in HepG2 cells by small molecules, qHTS assay (AID 1346978); also: nearly all actives have a fitted effect of over 15% in size
Procedure, shortened: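 Wild-type HepG2 cells (2,000/well) were settled 5 h at 37 C, 5% CO2, then exposed to compounds in DMSO for 17 h. Caspase-3/7 activity was read by luminescence 30 min after adding Caspase-Glo 3/7 reagent at room temperature.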

[20] = biological target: Nuclear receptor subfamily 1 group I member 2 (Rattus norvegicus) (UniProt Q9R1A7); test: Rat pregnane X receptor (rPXR) activation by small molecules, qHTS assay (AID 1346983); conditions: rPXR luciferase reporter cells, One-Glo luminescence, 24 h; max activation: stronger effect = higher value; also: nearly all actives have a fitted effect of over 20% in size
Procedure, shortened: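 Cell-based rPXR luciferase reporter assay, 2,000 cells per well, rested 5hr at 37 C before compound addition in DMSO, then 24 hr at 37 C. One-Glo reagent was added and luminescence read after 30 min at room temperature.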

Sequence of Thyrotropin-releasing hormone receptor (Homo sapiens) (P34981 whole entry, looked up): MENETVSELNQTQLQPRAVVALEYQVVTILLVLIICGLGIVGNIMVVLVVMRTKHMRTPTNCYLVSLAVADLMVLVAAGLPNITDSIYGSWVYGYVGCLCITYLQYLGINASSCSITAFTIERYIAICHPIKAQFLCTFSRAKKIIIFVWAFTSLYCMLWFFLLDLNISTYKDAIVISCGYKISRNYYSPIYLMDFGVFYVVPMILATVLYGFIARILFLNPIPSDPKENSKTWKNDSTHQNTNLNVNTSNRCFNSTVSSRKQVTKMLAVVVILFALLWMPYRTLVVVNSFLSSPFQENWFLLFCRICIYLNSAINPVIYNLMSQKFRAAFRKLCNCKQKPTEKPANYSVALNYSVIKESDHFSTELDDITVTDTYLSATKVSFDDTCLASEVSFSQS
Sequence of Nuclear receptor subfamily 1 group I member 2 (Homo sapiens) (O75469 whole entry, looked up): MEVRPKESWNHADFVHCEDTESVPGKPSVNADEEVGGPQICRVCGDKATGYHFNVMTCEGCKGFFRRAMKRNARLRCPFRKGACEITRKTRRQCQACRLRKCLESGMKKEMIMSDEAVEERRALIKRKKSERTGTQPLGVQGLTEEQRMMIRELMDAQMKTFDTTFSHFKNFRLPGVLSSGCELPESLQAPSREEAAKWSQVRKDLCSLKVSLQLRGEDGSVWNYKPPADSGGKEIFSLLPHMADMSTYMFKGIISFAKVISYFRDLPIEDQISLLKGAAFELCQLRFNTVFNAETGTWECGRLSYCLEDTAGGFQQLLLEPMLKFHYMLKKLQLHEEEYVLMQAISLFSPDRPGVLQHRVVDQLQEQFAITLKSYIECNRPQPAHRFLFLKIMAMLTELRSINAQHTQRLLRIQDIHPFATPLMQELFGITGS
Sequence of Thyrotropin receptor (Homo sapiens) (P16473 whole entry, looked up): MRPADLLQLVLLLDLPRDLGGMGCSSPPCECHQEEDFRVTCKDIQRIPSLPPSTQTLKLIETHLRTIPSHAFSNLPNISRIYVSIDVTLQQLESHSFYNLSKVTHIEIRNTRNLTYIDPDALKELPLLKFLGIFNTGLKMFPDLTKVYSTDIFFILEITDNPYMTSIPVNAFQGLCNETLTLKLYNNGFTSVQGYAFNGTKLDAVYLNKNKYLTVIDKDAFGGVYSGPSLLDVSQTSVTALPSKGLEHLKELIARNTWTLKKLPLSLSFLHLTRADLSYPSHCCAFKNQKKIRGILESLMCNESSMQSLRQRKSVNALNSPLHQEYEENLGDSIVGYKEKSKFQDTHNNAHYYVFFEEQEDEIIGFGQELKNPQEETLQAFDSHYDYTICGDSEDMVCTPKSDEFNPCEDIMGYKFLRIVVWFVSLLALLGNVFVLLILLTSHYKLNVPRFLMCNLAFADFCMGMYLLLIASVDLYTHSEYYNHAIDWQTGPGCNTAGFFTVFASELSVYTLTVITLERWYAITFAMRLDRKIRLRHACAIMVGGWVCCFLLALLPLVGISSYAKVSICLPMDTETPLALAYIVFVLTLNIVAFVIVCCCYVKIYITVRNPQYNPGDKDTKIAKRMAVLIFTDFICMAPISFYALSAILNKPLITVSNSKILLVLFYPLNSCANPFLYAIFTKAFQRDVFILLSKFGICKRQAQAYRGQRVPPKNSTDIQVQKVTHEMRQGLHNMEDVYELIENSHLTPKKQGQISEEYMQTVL
Sequence of Progesterone receptor (Homo sapiens) (P06401 whole entry, looked up): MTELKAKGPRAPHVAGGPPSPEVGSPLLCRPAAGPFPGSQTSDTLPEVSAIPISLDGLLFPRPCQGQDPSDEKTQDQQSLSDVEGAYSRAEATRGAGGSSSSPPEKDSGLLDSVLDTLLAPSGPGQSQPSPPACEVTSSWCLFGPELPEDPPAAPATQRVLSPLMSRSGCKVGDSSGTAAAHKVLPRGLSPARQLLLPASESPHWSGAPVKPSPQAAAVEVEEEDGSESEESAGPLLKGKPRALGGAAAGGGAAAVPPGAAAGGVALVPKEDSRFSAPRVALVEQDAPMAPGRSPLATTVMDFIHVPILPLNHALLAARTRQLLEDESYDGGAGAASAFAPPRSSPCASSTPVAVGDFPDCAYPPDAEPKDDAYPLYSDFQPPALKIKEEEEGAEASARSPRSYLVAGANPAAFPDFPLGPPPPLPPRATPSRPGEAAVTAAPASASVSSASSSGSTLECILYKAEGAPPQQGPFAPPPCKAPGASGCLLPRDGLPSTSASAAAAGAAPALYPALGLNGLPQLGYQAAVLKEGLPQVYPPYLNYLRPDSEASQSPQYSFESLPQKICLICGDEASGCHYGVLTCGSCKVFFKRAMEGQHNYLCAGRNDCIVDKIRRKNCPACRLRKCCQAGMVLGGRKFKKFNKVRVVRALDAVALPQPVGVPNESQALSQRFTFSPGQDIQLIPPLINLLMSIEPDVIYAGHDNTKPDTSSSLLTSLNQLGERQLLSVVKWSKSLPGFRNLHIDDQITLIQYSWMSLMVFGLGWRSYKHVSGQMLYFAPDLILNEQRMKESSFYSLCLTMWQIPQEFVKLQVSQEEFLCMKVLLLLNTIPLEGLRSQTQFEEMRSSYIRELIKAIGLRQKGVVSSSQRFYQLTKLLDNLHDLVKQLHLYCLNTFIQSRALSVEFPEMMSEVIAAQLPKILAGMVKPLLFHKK
Sequence of Estrogen receptor (Homo sapiens) (P03372 whole entry, looked up): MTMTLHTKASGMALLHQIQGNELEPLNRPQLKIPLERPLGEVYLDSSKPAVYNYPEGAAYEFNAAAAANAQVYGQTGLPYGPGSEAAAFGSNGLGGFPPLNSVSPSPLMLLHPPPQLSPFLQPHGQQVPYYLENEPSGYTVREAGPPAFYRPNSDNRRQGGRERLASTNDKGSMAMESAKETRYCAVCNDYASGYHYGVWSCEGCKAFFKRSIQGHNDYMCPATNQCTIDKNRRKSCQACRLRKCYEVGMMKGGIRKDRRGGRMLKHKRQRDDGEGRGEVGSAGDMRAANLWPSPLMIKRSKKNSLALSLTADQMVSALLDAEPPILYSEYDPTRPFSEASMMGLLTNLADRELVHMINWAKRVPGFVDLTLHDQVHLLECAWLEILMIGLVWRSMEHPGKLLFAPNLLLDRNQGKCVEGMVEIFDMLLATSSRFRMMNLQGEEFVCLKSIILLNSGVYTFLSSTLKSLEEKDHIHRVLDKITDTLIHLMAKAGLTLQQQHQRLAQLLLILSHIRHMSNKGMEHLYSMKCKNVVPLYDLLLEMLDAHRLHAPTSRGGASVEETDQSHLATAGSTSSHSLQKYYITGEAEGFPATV
Sequence of Nuclear receptor subfamily 1 group I member 2 (Rattus norvegicus) (Q9R1A7 whole entry, looked up): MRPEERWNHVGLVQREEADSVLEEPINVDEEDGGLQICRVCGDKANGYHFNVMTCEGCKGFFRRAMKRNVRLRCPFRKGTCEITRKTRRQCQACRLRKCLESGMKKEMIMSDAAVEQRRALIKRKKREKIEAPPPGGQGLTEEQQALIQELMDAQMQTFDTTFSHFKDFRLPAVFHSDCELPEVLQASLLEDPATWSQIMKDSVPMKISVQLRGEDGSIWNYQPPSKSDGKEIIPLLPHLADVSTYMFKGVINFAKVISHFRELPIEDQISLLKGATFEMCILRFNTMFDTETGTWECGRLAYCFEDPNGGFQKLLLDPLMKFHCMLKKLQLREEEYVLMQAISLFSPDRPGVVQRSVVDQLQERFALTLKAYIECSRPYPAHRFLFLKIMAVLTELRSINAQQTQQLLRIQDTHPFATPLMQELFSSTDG

Compound	outcome [1]	outcome [2]	outcome [3]	Potency [4]	Potency [5]	outcome [6]	Potency [7]	outcome [8]	outcome [9]	outcome [10]	outcome [11]	Potency [12]	outcome [13]	outcome [14]	Potency [15]	Potency [16]	outcome [17]	Potency [18]	outcome [19]	max activation [20]
CCOCCOCCOC(C)=O	inactive	inactive	inactive	inactive	inactive	inactive	inactive	inactive	inactive	inactive	inactive	inactive	inactive	inactive	inactive	–	–	–	–	–
CCCCCCCC(=O)N(C)C	–	–	–	inactive	inactive	inactive	inactive	inactive	inactive	inactive	inactive	inactive	inactive	inactive	–	inactive	inactive	inactive	inactive	–
O=C1Nc2ccccc2C1=O	inactive	inactive	inactive	inactive	inactive	–	inactive	–	–	inactive	inactive	inactive	inactive	inactive	inactive	–	inactive	inactive	inactive	–
CCCCCCCCCCCBr	–	–	–	inactive	inactive	inactive	inactive	inactive	inactive	–	inactive	–	inactive	inactive	inactive	inactive	inactive	inactive	inactive	–
CC12CCCC=C1C(=O)OC2=O (stereo unspecified)	inactive	inactive	inactive	inactive	inactive	inactive	inactive	inactive	inactive	inactive	inactive	inactive	inactive	inactive	inactive	–	inactive	inactive	inactive	–
C[C@H]1COc2c(C3(N)CC3)c(F)cc3c(=O)c(C(=O)O)cn1c23	inactive	inactive	inactive	inactive	inactive	inactive	inactive	inactive	inactive	inactive	inactive	inactive	inactive	inactive	inactive	–	–	–	inactive	-2.87%
C=CC(=O)CC	inactive	inactive	inactive	inactive	inactive	inactive	inactive	–	inactive	inactive	inactive	inactive	inactive	inactive	inactive	–	–	–	inactive	–
CC(C)OC(=O)C(C(=O)OC(C)C)=C1SC=CS1	inactive	inactive	inactive	inactive	–	inactive	–	inactive	inactive	inactive	inactive	inactive	inactive	inactive	26.6 µM (active)	–	inactive	inactive	inactive	6.37%
O=Cc1ccccc1S(=O)(=O)O	inactive	inactive	inactive	inactive	–	inactive	inactive	inactive	inactive	inactive	inactive	inactive	inactive	inactive	inactive	–	–	–	inactive	–
